High-throughput results (PubChem)
12-hLO inh – 12-hLO (ALOX12) enzyme inhibition | P18054 | purified 12-hLO, xylenol orange hydroperoxide absorbance | Potency, µM (titrated, usually from 57.1 µM), inactives show at the highest dose activity change, negative = inhibition, hits mostly inhibitors | 0.12% of 150,000 active; active = well fitted inhibition curve with a large enough effect; inconclusive = small, poorly fitted or top-dose-only effect; also: potency is read from the fitted curve at half-maximal effect; nearly all actives have a fitted effect of over 55% in size
Target sequence (P18054 whole entry, looked up): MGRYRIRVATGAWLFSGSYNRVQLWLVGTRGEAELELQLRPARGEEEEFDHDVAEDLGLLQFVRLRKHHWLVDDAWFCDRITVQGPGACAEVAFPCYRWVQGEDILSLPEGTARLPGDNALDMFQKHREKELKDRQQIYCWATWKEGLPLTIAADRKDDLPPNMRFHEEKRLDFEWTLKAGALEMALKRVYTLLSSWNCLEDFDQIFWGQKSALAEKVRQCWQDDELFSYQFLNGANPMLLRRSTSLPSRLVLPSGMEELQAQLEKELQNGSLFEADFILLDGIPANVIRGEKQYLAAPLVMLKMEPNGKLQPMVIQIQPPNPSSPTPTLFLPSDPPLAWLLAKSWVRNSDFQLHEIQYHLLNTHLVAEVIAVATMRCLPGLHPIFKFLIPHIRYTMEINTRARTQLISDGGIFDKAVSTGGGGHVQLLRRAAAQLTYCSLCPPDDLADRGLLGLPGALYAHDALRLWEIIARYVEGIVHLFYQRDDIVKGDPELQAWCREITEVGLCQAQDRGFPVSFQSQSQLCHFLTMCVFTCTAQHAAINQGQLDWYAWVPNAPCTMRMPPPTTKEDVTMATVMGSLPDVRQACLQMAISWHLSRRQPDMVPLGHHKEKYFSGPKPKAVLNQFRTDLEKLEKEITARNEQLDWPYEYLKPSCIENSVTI
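Purified human 12hLO (150 nM), preincubated 15 min with compound, then 40 uM arachidonic acid for 30 min, room temperature, Hepes pH 7.0 with 0.01% Triton X-100. Hydroperoxide detected by ferrous iron/xylenol orange; 573/405 nm absorbance ratio gives reaction progress.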
ALDH1A1 block – inhibitors of human aldehyde dehydrogenase 1A1 | P00352 | Purified ALDH1A1, NADH fluorescence, propionaldehyde substrate | Potency, µM (highest dose often 75.3 µM), without a hit: at the highest dose activity, negative = inhibition, actives largely listed as inhibitors | 7.3% of 220,000 active;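 also: potency is read from the fitted curve at half-maximal effect; plate controls were no enzyme wells and a reference inhibitor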
HPGD inh – inhibitors of human 15-hydroxyprostaglandin dehydrogenase (HPGD); P15428; purified HPGD, NADH fluorescence kinetic, PGE2 substrate; Potency, µM, for inactives: top-dose activity change, negative = inhibition, most hits filed as inhibitors; 4.3% of 150,000 active; also: potency is read from the fitted curve at half-maximal effect
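NADH formation kinetics: reaction with 30 uM PGE2 and 1 mM NAD+ (final), 20 nM enzyme, Tris-HCl pH 8 with Tween 20, after 15 min compound preincubation at room temperature. Fluorescence change, last versus first of five reads.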
PNC inhibitor – inhibitors of perinucleolar compartment assembly | activity change (PNC), negative = inhibition, % at 10 µM | 3.1% of 140,000 active | PC3M PTB-GFP, PNC prevalence imaging, 16 h; active compounds read low | AID 2417;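 active = readout at or below -70, meaning at least 70% loss of cells showing the perinucleolar compartment, a nuclear body marking cancer cells; inconclusive = readout between -30 and a set limit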;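 also: plate controls were DMSO wells for no effect and camptothecin positive control wells for full effect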
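Read-out is percentage of cells bearing a perinucleolar compartment, from automated 20x imaging of fixed, Hoechst-stained PC3M PTB-GFP cells. Cells were seeded 4 h, then exposed 16 h to compound (23 nl of library stock) in duplicate plates.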
LMNA splice mod – changes lamin A minigene splicing in HeLa cells. HeLa LMNA splicing GFP/RFP minigene ratio, 48 h. Potency, µM (highest dose often 46.1 µM), for the others: top-dose ratio change, negative = inhibition, most hits filed as inhibitors. 0.01% of 200,000 active. AID 1487; active = well fitted inhibition curve with a large enough effect in the signal ratio, with a control signal flat, not every such curve was filed as active; inconclusive = small, poorly fitted or top-dose-only effect, or effect the other way, or a change in a side signal; the % refers to the signal ratio; also: potency is read from the fitted curve at half-maximal effect
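S3 HeLa stable clones carrying a lamin A-EGFP splicing minigene plus DsRed2 were seeded at 600 cells/well in Opti-MEM with 2% FBS, pin-dosed and incubated 48 h at 37°C. Acumen cytometry (488 nm) gave the GFP/RFP total-intensity ratio.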
* = called active by the depositor; ? = inconclusive; · = no result shown; ! = not active in a repeat; [ ] = remark or other dose. Most compounds without a hit are left out; they make up all but 10% or so of the library. Unless noted, calls follow the shape of the dose curve; as a rule, active = well fitted inhibition curve with a large enough effect (not every such curve was filed as active); inconclusive = small, poorly fitted or top-dose-only effect, or another doubt; inactive = no such curve, though single readings can be large or run the other way. Unless noted, % is scaled to controls: 0 for no effect and ±100 for the full control effect.

SMILES	12-hLO inh	ALDH1A1 block	HPGD inh	PNC inhibitor	LMNA splice mod
O=C(NCCCN1CCOCC1)c1cc2ccccc2o1	5%	4%	-1%	29	-1%
Cc1cc2c(nc1C)CCCCN2C[C@H](C)O/N=C1/[C@H]2O[C@@H]2[C@@H](O)[C@H]2[C@H]1CCn1c(=O)n(-c3ccccc3)c(=O)n12	·	-10%[13.5 µM]	·	·	·
O=C(COc1cccc(Cl)c1)N1CCC(c2nc3ccccc3o2)CC1	·	·	·	·	-7%[46 µM]
O=C(COC(=O)c1ccc([N+](=O)[O-])s1)NC(c1ccccc1)c1ccccc1	-4%	22µM*	-20%	-116*	?
O=[N+]([O-])c1cc(Cc2ccccc2)cc(C=Nc2ccc(N3CCOCC3)cc2)c1O	-2%	?	5µM*	-21	?
Cc1ccc(C(=O)N2CCN(C3c4cccc5cccc(c45)C3NS(=O)(=O)c3ccccc3)CC2)cc1 (configuration not stated)	-1%	22µM*	-6%	-20	-6%
COc1cc(Cl)c(C)cc1NC(=O)C1CCCN(c2ncnc3onc(-c4ccc(F)cc4)c23)C1 (configuration not stated)	·	·	·	·	-5%[46 µM]
Cc1cc(=O)oc2c1c(C)nn2-c1ccc(C(=O)OC(C)C)cc1	-10%	1.1µM*	-13%	?	-9%
CC(=O)Nc1ccc(OCC(=O)N2CCC(Cc3ccccc3)CC2)cc1	·	-3%	·	·	·
CCCS(=O)(=O)NCCc1cc2ccc(C)cc2[nH]c1=O	-2%	?	?	28	-7%
O=C(Nc1ccc(F)cc1Cl)C1CCN(c2ncnc3c2nc2n3CCCCC2)CC1	·	·	·	·	4%[46 µM]
CC1(C)COC(/C=C/c2cccc([N+](=O)[O-])c2)=N1	·	14µM*	·	·	·
CCOC(=O)c1c(S(=O)(=O)NCC(=O)Nc2cccc(SC)c2)c(C)n(C)c1C	·	·	·	·	8%[46 µM]
c1ccc2[nH]c(SN3CCOCC3)nc2c1	8%	0.79µM*	11µM*	6	-2%
Cn1c(-c2ccccc2)c(O)c(=O)c2ccccc21	·	-6%[13.5 µM]	·	·	·
COC(=O)c1cc(NCc2ccc3c(c2)OCO3)ccc1N1CCOCC1	-4%	14µM*	-6%	35	7%
Cc1ccc(C2c3c(oc4cc(C)c(C)cc4c3=O)C(=O)N2CCCN2CCOCC2)cc1 (configuration not stated)	-3%	11µM*	-6%	-5	-3%
COc1ccc(NS(=O)(=O)c2ccc(C(=O)N3CCN(Cc4ccccc4)CC3)cc2)cc1	·	3.2µM*	·	·	·
CN(C)C(CNC(C(=O)Nc1ccc([N+](=O)[O-])cc1Br)c1ccccc1)c1ccccc1 (configuration not stated)	·	?	·	·	4%[46 µM]
O=C(NCc1ccco1)c1ccc(COc2ccc(Cl)cc2)cc1	3%	-6%	-24%	-17	-2%
O=C(CSc1nc2ccccc2s1)NNC(=S)Nc1ccc(Br)cc1	-15%	8.9µM*	-11%	49	3%
COc1cccc(N2CCN(C(=S)NCCc3ccccc3)CC2)c1	-6%	-4%	-3%	-92*	-22%
C[C@@H]1CN(Cc2nc(-c3cccs3)no2)C[C@H](C)O1	·	-5%	·	·	·
Cn1ccnc1SCC(=O)c1cc2ccccc2o1	-19%	20µM*	-20%	?	-1%
Cc1nc2ccccc2n1CCc1nc2c3ccccc3nc(SCc3ccc(C#N)cc3)n2n1	·	·	·	·	16%[46 µM]
SMILES	12-hLO inh	ALDH1A1 block	HPGD inh	PNC inhibitor	LMNA splice mod
COc1ccc(CNCc2ccc3c(c2)n(C)c(=O)n3C)cc1	·	·	·	·	17%[46 µM]
Cn1c(=O)c2[nH]c(-c3ccccc3)c(O)c2n(C)c1=O	-3%	11µM*	?	2	-2%
COc1ccc(OC)c(CNC(=O)Cn2nc(C)c3nn(-c4ccc(Cl)cc4)c(C)c3c2=O)c1	·	·	·	·	-29%[46 µM]
Cc1cccc(C)c1NC(=O)C(=O)NCC(c1cccnc1)N1CCc2ccccc21 (configuration not stated)	·	·	·	·	6%[46 µM]
Cn1c(=O)c([N+](=O)[O-])c(NCCc2ccccc2)c2ccccc21	-5%	-8%	16µM*	?	-17%
Cc1cc(C)c(S(=O)(=O)/N=C2/C=C(Sc3ncn[nH]3)C(=O)c3ccccc32)cc1C	-20%	1.8µM*	0.89µM*	?	?
C=CCn1c2ccccc2c2nnc(SCCCn3c(=O)[nH]c4ccccc43)nc21	0%	-7%	14µM*	3	?
N#CC1=C(N)SC(N)=C(C#N)C1c1c(Cl)cccc1Cl	-27%	22µM*	?	?	-6%
CCOC(=O)c1c(NC(=O)c2ccccc2Cl)sc2c1CCc1ccccc1-2	-4%	?	?	-3	?
Cc1ccc(-n2c(C)cc(C(=O)CSc3nnnn3C)c2C)cc1	-3%	?	-28%	5	?
COc1cc(/C=C2/SC(=Nc3ccc(O)cc3)NC2=O)ccc1O	·	-5%	·	·	?
COc1cc(OC)cc(C(=O)N2CCN(Cc3ccccc3[N+](=O)[O-])CC2)c1	·	1.4µM*	·	·	-4%[46 µM]
CN(C)c1nc(OCCOC(=O)COc2ccc(Cl)cc2Cl)nc(N(C)C)n1	-5%	10%	-5%	5	3%
Cc1cccc(CCNC(=O)C2CCC(CNS(=O)(=O)c3cccs3)CC2)c1 (configuration not stated)	·	1.8µM*	·	·	·
Cc1ccc(C=Nc2ccccc2C(N)=O)cc1	0%	?	?	-113*	-17%
O=Cc1cccn1-c1nccc(-c2ccco2)n1	·	22µM*	·	·	15%[46 µM]
Cc1ccc(S(=O)(=O)NCC2CCC(C(=O)NCCc3ccc(Cl)cc3)CC2)cc1 (configuration not stated)	·	·	·	·	-14%[46 µM]
CCOC(=O)/C=C/COc1ccccc1[N+](=O)[O-]	·	-2%	·	·	?
COc1ccc(N(CC(C)C)S(=O)(=O)c2nnc(NC(=O)c3cccs3)s2)cc1	·	·	·	·	-9%[46 µM]
COCCOC(=O)c1c(C)oc2ccc(O)c(CN3CCC(C)CC3)c12	0%	8%	4%	-110*	5%
O=C(Nc1ccccc1N1CCCCC1)c1ccccc1F	0%	?	-21%	?	-1%
CCOc1ccc(OCC)c(Nc2cc(C)nc3nc(-c4ccco4)nn23)c1	·	·	·	·	-7%[46 µM]
O=C(NCc1ccccn1)Nc1ccc(Cl)c(Cl)c1	-8%	4%	-3%	-84*	-9%
CCCN1CCN(c2ncnc3sc(C(=O)Nc4ccc(N(CC)CC)cc4C)c(C)c23)CC1	·	·	·	·	-19%[46 µM]
O=C(CNc1ccc(Br)cc1)c1ccc(O)cc1	·	11µM*	·	·	·
CCOc1ccc(NS(=O)(=O)c2ccc3c(c2)CCN3C(=O)CCC(=O)O)cc1	1%	13%	-8%	65	-4%[0.0737 µM]
COc1c(O)cc2oc3cc(O)c(CC=C(C)C)c(O)c3c(=O)c2c1CC=C(C)C	?	-2%	28µM*!	·	?
C=CCn1c(C)c(C(C)=O)c(SC)nc1=S	0%	-1%	-11%	-84*	4%
O=C(COCc1cc(-c2cccs2)on1)NCc1cccc(Cl)c1	·	·	·	·	13%[46 µM]
